PXC50 data for 26 compounds are collected here from ChEMBL document CHEMBL3988442, “University of Dundee, Small-Polar-MMV Screening Library” (2021).

The target in this test is T1, Methionyl-tRNA synthetase, putative (Leishmania donovani (strain BPK282A1)) (UniProt E9BF75).
T1 sequence (whole entry): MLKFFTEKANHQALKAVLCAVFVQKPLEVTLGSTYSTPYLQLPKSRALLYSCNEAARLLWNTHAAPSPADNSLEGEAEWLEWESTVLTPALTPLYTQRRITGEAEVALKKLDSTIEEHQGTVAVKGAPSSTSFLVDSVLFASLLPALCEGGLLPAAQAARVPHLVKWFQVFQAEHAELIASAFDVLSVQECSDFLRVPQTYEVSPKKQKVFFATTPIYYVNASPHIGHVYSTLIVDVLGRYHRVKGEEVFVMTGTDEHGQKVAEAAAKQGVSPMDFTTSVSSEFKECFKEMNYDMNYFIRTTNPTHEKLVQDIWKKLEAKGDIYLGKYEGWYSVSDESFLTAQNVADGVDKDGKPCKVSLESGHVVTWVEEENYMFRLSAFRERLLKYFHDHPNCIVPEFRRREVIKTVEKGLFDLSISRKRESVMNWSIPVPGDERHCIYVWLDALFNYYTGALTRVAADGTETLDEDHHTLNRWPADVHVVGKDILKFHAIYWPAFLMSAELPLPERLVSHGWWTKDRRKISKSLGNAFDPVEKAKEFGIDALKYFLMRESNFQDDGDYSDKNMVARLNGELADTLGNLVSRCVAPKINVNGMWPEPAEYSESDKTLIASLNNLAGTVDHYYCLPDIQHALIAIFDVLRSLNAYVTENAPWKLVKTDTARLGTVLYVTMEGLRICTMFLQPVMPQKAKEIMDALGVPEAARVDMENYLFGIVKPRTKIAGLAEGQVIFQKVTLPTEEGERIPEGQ
In words: Leishmania donovani Methionine tRNA synthetase (LdMetRS):v7. Dose response assay. The arrangement: conc 80 nM, time 150 minutes. The class given is functional.

Turning to `Cn1cc(CN2CCC(F)(F)C3(CCN(c4ncccn4)C3)C2)cn1` (centres undefined), the PXC50 (MAX_EFFECT -0.938967136) is less than 4 and the PXC50 (MAX_EFFECT -2.777777778) was less than 4.

Take `Cc1ccc(-c2ncc(CNc3cnccc3CO)s2)o1`: the PXC50 runs as follows: (MAX_EFFECT 7.511737089) less than 4; (MAX_EFFECT 8.703703704) less than 4.

As for `Cc1nc(NCc2cccnc2)c2c3c(sc2n1)CCC3`, the PXC50 was less than 4 (MAX_EFFECT 6.361323155) and less than 4 (MAX_EFFECT 13.85390428).

As for `CCc1[nH]c2c(CNc3cncc(C(=O)OC)n3)cc(C)cc2c1C`, the PXC50 was less than 4 (MAX_EFFECT 7.798960139), less than 4 (MAX_EFFECT 45.13888889) and less than 4 (MAX_EFFECT 45.63758389).

Regarding `NS(=O)(=O)c1cccnc1Nc1cc(C(=O)N2CCC2)cc(C(F)(F)F)c1`, the PXC50 reads like this: (MAX_EFFECT 2.375296912) less than 4; (MAX_EFFECT 5.755395683) less than 4; (MAX_EFFECT -0.429184549) less than 4.

Take `CS(=O)(=O)Nc1cccc2c(=O)cc(C(=O)NCC3(O)CCCCC3)oc12`: the PXC50 reads like this: (MAX_EFFECT 2.53968254) less than 4; (MAX_EFFECT 4.743083004) less than 4.

Take `CCc1cc(N[C@@H]2CC[C@@H](N)C2)n2nc(C)c(C)c2n1`: the PXC50 (BOTTOM 1.026617696, HILLSLOPE 1.297008069, MAX_EFFECT 52.85961872, TOP 100.0) worked out at 4.01; the PXC50 (BOTTOM 3.147594101, HILLSLOPE 1.2343555, MAX_EFFECT 68.05555556, TOP 100.0) stood at 4.22; the PXC50 (BOTTOM 4.251586265, HILLSLOPE 1.063316163, MAX_EFFECT 53.69127517, TOP 100.0) was found to be 4.06.

With `OCCNc1nc(Nc2ccc(F)c(F)c2)ncc1F`, the PXC50 (BOTTOM 4.80997506, HILLSLOPE 1.016069871, MAX_EFFECT 75.05938242, TOP 103.871029) was found to be 4.37; the PXC50 (BOTTOM 6.495032966, HILLSLOPE 1.205723909, MAX_EFFECT 75.53648069, TOP 100.0) is 4.33; the PXC50 (BOTTOM -1.721460895, HILLSLOPE 0.874564497, MAX_EFFECT 71.96261682, TOP 100.0) amounted to 4.5.

With `Cn1ncc2c(NCC3CC3)nc(Nc3ccc(F)c(F)c3)nc21`, the PXC50 (BOTTOM 0.0, HILLSLOPE 1.193695984, MAX_EFFECT 69.21119593, TOP 72.54722957) was found to be 5.02; the PXC50 (BOTTOM -3.303876123, HILLSLOPE 0.978123659, MAX_EFFECT 83.23699422, TOP 90.5971187) amounted to 5.12; the PXC50 (BOTTOM -7.642255371, HILLSLOPE 0.84165704, MAX_EFFECT 66.22807018, TOP 86.93864885) turned out to be 4.93.

`O=C(O)CC1COCCN1C(=O)C1(c2ccc(Cl)cc2)CCC1` (centres undefined) displayed a PXC50 (MAX_EFFECT 1.360544218) of less than 4, a PXC50 (MAX_EFFECT 1.449275362) of less than 4 and a PXC50 (MAX_EFFECT 4.378283713) of less than 4.

For the compound `CC(CO)Nc1nc(Nc2cccc(C(F)(F)F)c2)nc2c1cnn2C` (centres undefined), the PXC50 (MAX_EFFECT 16.69829222) was less than 4, the PXC50 (MAX_EFFECT 21.69811321) was less than 4 and the PXC50 (MAX_EFFECT 22.37442922) is less than 4.

Regarding `Cn1ncc2c(NCCO)nc(Nc3cccc(S(N)(=O)=O)c3)nc21`, the PXC50 by setting is: (MAX_EFFECT 2.127659574) less than 4; (MAX_EFFECT 6.392694064) less than 4; (MAX_EFFECT 11.50943396) less than 4.

For the compound `COc1ccccc1CN1CCC(c2nn(CCN)c3nccnc23)C1` (centres undefined), the PXC50 by setting is: (BOTTOM 6.910506635, HILLSLOPE 2.152998005, MAX_EFFECT 63.75838926, TOP 91.48778108) 4.15; (BOTTOM -1.343168311, HILLSLOPE 1.212343279, MAX_EFFECT 59.72222222, TOP 92.89137202) 4.23; (BOTTOM -1.505582699, HILLSLOPE 1.035538343, MAX_EFFECT 55.28596187, TOP 100.0) 4.07.

Turning to `Cn1ncc2c(NCCO)nc(Nc3cccc(O)c3)nc21`, the PXC50 reads like this: (MAX_EFFECT 5.386416862) less than 4; (MAX_EFFECT 6.072106262) less than 4; (MAX_EFFECT 8.167770419) less than 4.

Turning to `Cc1nc(N2CCCC2)c2c3c(sc2n1)CCCC3`, the PXC50 by setting is: (MAX_EFFECT 9.895833333) less than 4; (MAX_EFFECT 12.71929825) less than 4.

As for `CC(C)C[C@@H](COc1cccc(F)c1Oc1ccc(Cl)cc1)NS(C)(=O)=O`, the PXC50 (MAX_EFFECT 6.609808102) was less than 4 and the PXC50 (MAX_EFFECT 8.902691511) is less than 4.

For `CN(C)S(=O)(=O)c1cccnc1Nc1cccc(C(F)(F)F)c1`, the PXC50 runs as follows: (MAX_EFFECT 3.964757709) less than 4; (MAX_EFFECT 9.867172676) less than 4; (MAX_EFFECT -2.272727273) less than 4.

`Nc1cc2c(nn1)CCN(C(=O)c1csc(-c3cccs3)n1)C2`: the PXC50 by setting is: (MAX_EFFECT 19.04761905) less than 4; (MAX_EFFECT 19.56521739) less than 4; (MAX_EFFECT 20.14010508) less than 4.

In the case of `Cc1nc(N2CC[C@@H](O)C2)c2c(-c3cccs3)csc2n1`, the PXC50 runs as follows: (MAX_EFFECT -2.07253886) less than 4; (MAX_EFFECT -3.723404255) less than 4.

Consider `COc1ccc(Oc2nccc3occc23)cc1CN1CCCC1`, for which the PXC50 came to 4.06 (BOTTOM 5.268776127, HILLSLOPE 1.354854137, MAX_EFFECT 57.61821366, TOP 100.0); 4.08 (BOTTOM -7.168939731, HILLSLOPE 0.901042745, MAX_EFFECT 51.70068027, TOP 100.0); 4.09 (BOTTOM -7.793188509, HILLSLOPE 1.286586052, MAX_EFFECT 52.89855072, TOP 100.0).

Regarding `COc1ccc(-c2nc3c([nH]2)CCNC3C(=O)O)c2ccc(C)nc12` (centres undefined), the PXC50 by setting is: (BOTTOM 1.718114205, HILLSLOPE 1.017534888, MAX_EFFECT 58.69565217, TOP 100.0) 4.17; (BOTTOM 3.702697872, HILLSLOPE 1.816429842, MAX_EFFECT 76.89768977, TOP 100.0) 4.25; (BOTTOM -10.20592251, HILLSLOPE 0.737543358, MAX_EFFECT 64.87455197, TOP 100.0) 4.33.

Regarding `CNc1cc(-c2cccc(CN)c2)c2cc[nH]c2n1`, the PXC50 was 4.55 (BOTTOM 0.988395417, HILLSLOPE 1.522848712, MAX_EFFECT 89.26174497, TOP 100.0); 4.5 (BOTTOM -0.303339397, HILLSLOPE 1.457263574, MAX_EFFECT 90.27777778, TOP 100.0); 4.07 (BOTTOM -1.705392775, HILLSLOPE 1.008817214, MAX_EFFECT 54.59272097, TOP 100.0).

Turning to `Cc1nc(N(C)CCC#N)c2c3c(sc2n1)CC(C)CC3` (centres undefined), the PXC50 (MAX_EFFECT 3.723404255) is less than 4 and the PXC50 (MAX_EFFECT 5.699481865) is less than 4.

Turning to `Cn1ncc2c(NCCN)nc(Nc3ccc(F)c(F)c3)nc21`, the PXC50 was 4.79 (BOTTOM 0.911965316, HILLSLOPE 1.032464682, MAX_EFFECT 89.9543379, TOP 102.6852722); 4.84 (BOTTOM 7.300924011, HILLSLOPE 0.949344895, MAX_EFFECT 92.59962049, TOP 105.5838005); 4.68 (BOTTOM 8.334888852, HILLSLOPE 1.031126137, MAX_EFFECT 87.73584906, TOP 103.8891038).

Consider `COCC(C)NC(=O)c1ccc2ccc(N3CCN(S(C)(=O)=O)CC3)n2c1` (centres undefined), for which the PXC50 (BOTTOM 3.011130377, HILLSLOPE 1.725207909, MAX_EFFECT 55.66037736, TOP 58.49588417) came to 4.74 and the PXC50 (MAX_EFFECT 48.85844749) was less than 4.

In the case of `Cn1ncc2c(NCCN3CCOCC3)nc(Nc3ccc(F)c(F)c3)nc21`, the PXC50 is, setting by setting: (BOTTOM 0.0547, HILLSLOPE 0.927770989, MAX_EFFECT 85.76850095, TOP 98.88350894) 4.86; (BOTTOM -0.988495369, HILLSLOPE 1.035285925, MAX_EFFECT 73.01886792, TOP 82.1779252) 4.91; (BOTTOM -7.338677117, HILLSLOPE 0.775594481, MAX_EFFECT 82.64840183, TOP 100.0) 4.76.
